The structures appear in SMILES notation. Where “and” joins values, the source holds several entries; their conditions need not be identical. Equal values may be shown once. Inconclusive results are not listed. Calls of active or inactive are those of the source. Calls come from the whole dose curve.

Chain of Bile acid receptor (Homo sapiens) (Q96RI1 whole entry, looked up): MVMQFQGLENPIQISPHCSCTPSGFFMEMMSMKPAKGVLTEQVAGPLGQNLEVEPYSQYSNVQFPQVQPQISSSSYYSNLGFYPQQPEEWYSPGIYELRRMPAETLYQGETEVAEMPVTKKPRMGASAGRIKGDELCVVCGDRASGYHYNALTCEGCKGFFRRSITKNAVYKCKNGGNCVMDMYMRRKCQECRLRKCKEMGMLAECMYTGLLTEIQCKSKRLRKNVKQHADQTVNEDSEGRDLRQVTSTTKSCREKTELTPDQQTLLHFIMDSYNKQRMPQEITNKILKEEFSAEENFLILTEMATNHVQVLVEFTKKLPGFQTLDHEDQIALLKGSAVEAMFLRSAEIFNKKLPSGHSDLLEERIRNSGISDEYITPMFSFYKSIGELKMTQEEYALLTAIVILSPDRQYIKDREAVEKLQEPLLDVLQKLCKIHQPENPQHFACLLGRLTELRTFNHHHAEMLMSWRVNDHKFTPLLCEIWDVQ

The experiment concerns the target Bile acid receptor (Homo sapiens) (UniProt Q96RI1). The experiment in a line: qHTS assay for small molecule agonists of farnesoid X receptor signaling (AID 588527).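 Note: series mostly up to about 77 µM; 0% = vehicle basal and 100% = reference agonist.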 The conditions noted are these: HEK293T FXR-UAS-bla, beta-lactamase ratio, 16 h; stronger effect = higher value. The text has this: NIH Chemical Genomics Center [NCGC] U.S. Environmental Protection Agency [EPA] National Institutes of Environmental Health Sciences [NIEHS] National Toxicology Program [NTP] NCGC Assay Overview The farnesoid-X-receptor (FXR), a nuclear hormone receptor is highly expressed in liver, intestine, kidney and adrenal cortex. Natural ligands of FXR are the bile acids (Cholic acid, Chenodeoxy cholic acid etc). It is an important regulator of diverse metabolic pathways, including the bile acid homeostasis, lipid and glucose metabolisms. FXR regulates the expression of target genes by binding either as a monomer or as a heterodimer with RXR (retinoid X receptor). As FXR regulates a large number of target genes involved in bile acid, lipoprotein and glucose metabolisms, it is a potential pharmacological target for bile acid and lipid disorders. Thus screening environmental chemicals on FXR signaling can be used for the studies focused on metabolic syndrome, hepatic and intestinal toxicity etc.
NCGC Assay Protocol Summary Using a beta-lactamase reporter-gene under control of Farnesoid X receptor (FXR) response element, a cell-based assay [GeneBLAzer FXR-UAS-bla assay developed by Invitrogen] was used to measure FXR ligands signaling. GeneBLAzer FXR-UAS-bla HEK293T cells were used with assay medium containing 10% dialyzed FBS. The assay was performed in clear bottom black Greiner 1536-well plates. Chenodeoxycholic acid and Guggulsterone were used in the screen as agonist and antagonist positive controls respectively. Library compounds were measured for their ability to stimulate the reporter gene activity. Compounds were screened in a titration series in 1536-well format. […] Data was normalized relative to Chenodeoxycholic acid control (100 uM, 100%), and DMSO only wells (basal, 0%). Concentration-response titration points for each compound were fitted to the Hill equation yielding concentrations of half-maximal stimulation (EC50) and maximal response (efficacy) values. qHTS protocol for FXR beta-lactamase assay in agonist mode [Step] [Parameter] [Value] [Description] 1. Reagent; 6 uL; 5000 cells/well 2. Incubation; 37 C for 5-7 hrs 3. Compounds; 23 nL; 0.59 nM to 92 uM 4. Controls (Chenodeoxycholic acid); 23 nL, - One column with dose response, start 200 uM, 1:2 dilutions in duplicates - Final concentrations of 100 uM and 60 uM in two columns 5. Incubation; 37 C for 16 hrs 6. Detection reagent; 1 uL of CCF4-dye 7. Incubation; RT for 2 hrs 8. Detection; Fluorescence; Envision plate reader
(Quantitative high-throughput screening tests each substance at several concentrations.)
Consider `CCCN(CCC)S(=O)(=O)c1ccc(C(=O)O)cc1`, for which the activation is -0.735% (inactive) and 0.243% (inactive).

Take `Cc1cc(SCc2sc(-c3ccc(C(F)(F)F)c(F)c3)nc2C)ccc1OCC(=O)O`: the activation is -2.28% (inactive). For the compound `CN(Cc1cnc2nc(N)nc(N)c2n1)c1ccc(C(=O)N[C@@H](CCC(=O)O)C(=O)O)cc1`, the activation was -5.02% (inactive).

Consider `C=C(C)[C@H]1Cc2c(ccc3c2O[C@@H]2COc4cc(OC)c(OC)cc4[C@@H]2C3=O)O1`, for which the activation is -1.33% (inactive).

Turning to `Oc1cccc2cccnc12`, the activation was -3.45% (inactive) and -4.35% (inactive).

For the compound `Clc1ccc(C(c2ccccc2Cl)C(Cl)Cl)cc1` (stereo not given), the activation was 3.36% (inactive).

Take `COC1=CC(=O)C[C@@H](C)[C@]12Oc1c(Cl)c(OC)cc(OC)c1C2=O`: the activation was 0.423% (inactive). For `Clc1ccc(COC(Cn2ccnc2)c2ccc(Cl)cc2Cl)cc1` (stereo not given), the activation is 9.99% (inactive). Under `CNCC(O)c1ccc(O)cc1` (stereo not given) stands -1.79% (inactive).

As to `CN(C)/N=N/c1nc[nH]c1C(N)=O`, the activation is -3.3% (inactive). As to `Cc1ccccc1C(OCCN(C)C)c1ccccc1` (stereo not given), the activation was -1.23% (inactive). Under `OCCOc1ccccc1` stands 0.0237% (inactive) and -6.3% (inactive) and -0.639% (inactive); under `CC(C)OC(=O)C(C)(C)Oc1ccc(C(=O)c2ccc(Cl)cc2)cc1`, 2.77% (inactive).

Regarding `O=c1[nH]cc(F)c(=O)[nH]1`, the activation is -1.24% (inactive). Turning to `C[C@]12C/C(=C/O)C(=O)C[C@@H]1CC[C@@H]1[C@@H]2CC[C@@]2(C)[C@H]1CC[C@]2(C)O`, the activation was 1.58% (inactive). As to `COc1cc2c(c(OC)c1OC)-c1ccc(OC)c(=O)cc1[C@@H](NC(C)=O)CC2`, the activation was -2.29% (inactive). Take `Cc1ccc(C)c(OCCCC(C)(C)C(=O)O)c1`: the activation was -2.62% (inactive) and -0.135% (inactive). Take `CN(C)CCC=C1c2ccccc2CCc2ccccc21`: the activation is -2.7% (inactive) and 0.944% (inactive). Regarding `CCn1cc(C(=O)O)c(=O)c2ccc(C)nc21`, the activation is -0.319% (inactive) and 0.585% (inactive). Take `C[C@H]1O[C@@H](O[C@H]2[C@@H](O)C[C@H](O[C@H]3[C@@H](O)C[C@H](O[C@H]4CC[C@@]5(C)[C@H](CC[C@@H]6[C@@H]5CC[C@]5(C)[C@@H](C7=CC(=O)OC7)CC[C@]65O)C4)O[C@@H]3C)O[C@@H]2C)C[C@H](O)[C@@H]1O`: the activation was -2.75% (inactive). Under `CC1(C)NC(=O)N(c2ccc([N+](=O)[O-])c(C(F)(F)F)c2)C1=O` stands 0.399% (inactive); under `CC[C@H](C)C(=O)O[C@H]1C[C@@H](C)C=C2C=C[C@H](C)[C@H](CC[C@@H]3C[C@@H](O)CC(=O)O3)[C@H]21`, -3.65% (inactive). Under `Nc1ccc(O)c(C(=O)O)c1` stands -5.01% (inactive) and -0.178% (inactive); under `C#C[C@]1(O)CC[C@H]2[C@@H]3CCC4=Cc5oncc5C[C@]4(C)[C@H]3CC[C@@]21C`, -1.05% (inactive). Under `CC(C)(C)CC(C)(C)c1ccc(O)cc1` stands 3.19% (inactive); under `O=C(CCCN1CCC(O)(c2ccc(Cl)cc2)CC1)c1ccc(F)cc1`, -8.42% (inactive); under `CCCCOCCOCCOCc1cc2c(cc1CCC)OCO2`, 1.08% (inactive) and -5.21% (inactive). Consider `CCC1(c2ccccc2)C(=O)NCNC1=O`, for which the activation is -0.167% (inactive) and -0.256% (inactive). With `Cc1cn([C@H]2C=C[C@@H](CO)O2)c(=O)[nH]c1=O` the figure was -2.48% (inactive) and 1.31% (inactive) and -0.393% (inactive); with `CC1=C(/C=C/C(C)=C/C=C/C(C)=C/C(=O)Nc2ccc(O)cc2)C(C)(C)CCC1`, -5.41% (inactive).

Turning to `COc1ccc(Cl)cc1C(=O)NCCc1ccc(S(=O)(=O)NC(=O)NC2CCCCC2)cc1`, the activation is 0.916% (inactive). As to `Cc1cn([C@H]2C[C@H](N=[N+]=[N-])[C@@H](CO)O2)c(=O)[nH]c1=O`, the activation is -3.84% (inactive). For `CCc1nc(N)nc(N)c1-c1ccc(Cl)cc1`, the activation was -5.01% (inactive) and -3.58% (inactive). Under `CCCCNC(=O)NS(=O)(=O)c1ccc(C)cc1` stands 0.0302% (inactive) and 2.67% (inactive).

For `N[C@@H](Cc1ccc(N(CCCl)CCCl)cc1)C(=O)O`, the activation was 0.124% (inactive). Under `O=c1oc2ccccc2c(O)c1C(CC(O)c1ccc(-c2ccc(Br)cc2)cc1)c1ccccc1` (stereo not given) stands -8.03% (inactive); under `O=c1[nH]c2ccccc2n1C1CCN(CCCC(c2ccc(F)cc2)c2ccc(F)cc2)CC1`, -1.92% (inactive).

For `CC(C)C(=O)Nc1ccc([N+](=O)[O-])c(C(F)(F)F)c1`, the activation is -2.87% (inactive) and 6.82% (inactive). In the case of `NC(=Nc1ccccc1)Nc1ccccc1`, the activation was -1.85% (inactive) and 0.0042% (inactive). For `Cc1ccnc2c1NC(=O)c1cccnc1N2C1CC1`, the activation is 5.2% (inactive).

(Values after PubChem BioAssay (NCATS).)
